Compounds without any hit were thinned out: in the full panel of roughly 79,000, 15% have a hit. Activity calls are given as the source filed them. Cut-off read from the data, not from the text of the source: active = growth inhibition above about 70%; inactive = the rest.
Assays:
[1] = NCI Yeast Anticancer Drug Screen. Data for the mec2-1 strain (AID 157); conditions: S. cerevisiae mec2-1 strain, stronger effect = higher value
Outline: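 Test agents were screened against the mec2-1 yeast strain, with defined DNA repair or cell cycle alteration. Growth was scored as inhibition against vehicle-only controls.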

[2] = NCI Yeast Anticancer Drug Screen. Data for the rad14 strain (AID 159);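 note: 0% = growth of vehicle-treated control cultures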; conditions: S. cerevisiae rad14 strain growth inhibition, stronger effect = higher value
Outline: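 Test compounds were applied to a repair-deficient yeast strain. Its growth was then compared with that of cultures given vehicle alone, and inhibition was expressed relative to those controls.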

[3] = NCI Yeast Anticancer Drug Screen. Data for the sgs1 mgt1 strain (AID 161);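 note: 0% = growth of cultures given vehicle only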; conditions: S. cerevisiae sgs1 mgt1 strain, stronger effect = higher value
Outline: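 Test agents were incubated with a DNA-repair-mutant yeast strain. Growth was then read and compared against vehicle-treated controls.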

[4] = NCI Yeast Anticancer Drug Screen. Data for the CLN2oe strain (AID 163);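 note: 0% = growth of vehicle-only control cultures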; conditions: S. cerevisiae CLN2oe strain, stronger effect = higher value
Outline: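 Here, growth inhibition in a cell-cycle-altered yeast strain after compound exposure was quantified against vehicle control growth.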

[5] = NCI Yeast Anticancer Drug Screen. Data for the cln2 rad14 strain (AID 165);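 note: 0% = growth equal to vehicle treated cultures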; conditions: S. cerevisiae cln2 rad14 strain, stronger effect = higher value
Outline: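 Growth of compound-exposed yeast (cln2 rad14 genotype) measured and expressed as inhibition relative to vehicle.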

[6] = NCI Yeast Anticancer Drug Screen. Data for the bub3 strain (AID 167); conditions: S. cerevisiae bub3 mutant strain, stronger effect = higher value
Outline: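 Yeast carrying a defined mutation is treated with each compound, and growth is compared with that of vehicle-exposed cells to give inhibition.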

[7] = NCI Yeast Anticancer Drug Screen. Data for the wt2 strain (AID 169);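 note: 0% = growth of vehicle-treated yeast cultures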; conditions: S. cerevisiae wt2 strain growth inhibition, stronger effect = higher value
Outline: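 Genetically defined yeast strains from a DNA-repair/cell-cycle panel were used. Compound-exposed yeast growth was measured, and the inhibition was calculated relative to vehicle treatment.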

[8] = NCI Yeast Anticancer Drug Screen. Data for the mlh1 strain (AID 171);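 note: 0% = growth of vehicle-treated control cultures of the same strain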; conditions: S. cerevisiae mlh1 strain growth inhibition, stronger effect = higher value
Outline: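 Here the genetically defined yeast mutant is grown with each compound, and the extent to which its growth falls below that of vehicle-exposed cells is reported.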

[9] = NCI Yeast Anticancer Drug Screen. Data for the sgs1 strain (AID 173);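 note: 0% = growth of vehicle-only control cultures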; conditions: S. cerevisiae sgs1 mutant, stronger effect = higher value
Outline: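 Relative growth inhibition, referenced to vehicle, was determined in a yeast strain with a defined alteration affecting DNA damage repair or cell cycle control after compound exposure.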

[10] = NCI Yeast Anticancer Drug Screen. Data for the mlh1 rad18 strain (AID 175); conditions: S. cerevisiae mlh1 rad18 strain growth inhibition, stronger effect = higher value
Outline: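 In this whole-cell yeast screen, a strain with altered DNA damage repair is challenged with compound, and its growth is measured against matched vehicle-treated controls.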

[11] = NCI Yeast Anticancer Drug Screen. Data for the rad18 strain (AID 177); conditions: S. cerevisiae rad18 mutant growth inhibition, stronger effect = higher value
Outline: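 Screen uses a yeast strain with a defined lesion in DNA damage repair; compound effect is read as loss of growth compared to untreated vehicle cultures.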

[12] = NCI Yeast Anticancer Drug Screen. Data for the rad52 strain (AID 147);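 note: 0% = growth of vehicle-treated control cultures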; conditions: S. cerevisiae rad52 mutant growth inhibition, stronger effect = higher value
Outline: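 Measured: yeast growth inhibition. System: strain with a defined DNA damage repair alteration. Reference: vehicle-treated control cultures.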

[13] = NCI Yeast Anticancer Drug Screen. Data for the wt1 strain (AID 149);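 note: 0% = growth of vehicle-treated wt1 cultures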; conditions: S. cerevisiae wt1 strain (SPY 50644) growth inhibition, stronger effect = higher value
Outline: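 wt1 yeast, compound-treated; % growth inhibition vs vehicle control.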

[14] = NCI Yeast Anticancer Drug Screen. Data for the rad50EPP+ strain (AID 151);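 note: 0% = growth of vehicle-treated control cultures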; conditions: S. cerevisiae rad50 mutant strain, stronger effect = higher value
Outline: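 One strain with a rad50 alteration (rad50EPP+) was compound-treated, its growth then compared to that of vehicle controls.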

[15] = NCI Yeast Anticancer Drug Screen. Data for the mgt1 strain (AID 153); conditions: S. cerevisiae mgt1 mutant growth inhibition, stronger effect = higher value
Outline: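 After exposure of the mgt1 yeast mutant to compound, growth was measured and reported as inhibition compared with vehicle controls.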

[16] = NCI Yeast Anticancer Drug Screen. Data for the rad50 strain (AID 155);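 note: 0% = growth of vehicle-only cultures of the same strain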; conditions: S. cerevisiae rad50 strain growth inhibition, stronger effect = higher value
Outline: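 Genetically altered yeast (DNA repair pathway); compound treatment; growth inhibition vs vehicle ctrl.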

[17] = at 5.0 µM (retest, dose inferred, filed as 0.5)
[18] = at 50.0 µM (retest, dose inferred, filed as 5.0)

Measured: growth inhibition

Cc1cc(OCc2ccccc2)ccc1[N+](=O)[O-]
active: [1]; at 100.0 µM 78% | [3]; [18] 88% | [3]; at 50.0 µM 74.6% | [4]; at 100.0 µM 71% | [5]; [18] 93% | [6]; [18] 95% | [8]; at 100.0 µM 82% | [9]; at 100.0 µM 88% | [10]; [18] 84%
inactive: [2]; at 1.2 µM -15% | [2]; at 3.7 µM 1% | [2]; at 11.0 µM 11% | [2]; at 33.0 µM 39% | [2]; at 100.0 µM 63% | [3]; [17] -5% | [4]; at 1.2 µM 9% | [4]; at 3.7 µM 23% | [4]; at 11.0 µM 11% | [4]; at 33.0 µM 32% | [5]; [17] 40% | [5]; at 50.0 µM 44.1% | [6]; at 1.2 µM -16% | [6]; at 3.7 µM -11% | [6]; [17] 33% | [6]; at 11.0 µM -5% | [6]; at 33.0 µM 12% | [6]; at 50.0 µM 55.6% | [6]; at 100.0 µM 51% | [7]; at 1.2 µM -11% | [7]; at 3.7 µM -11% | [7]; at 11.0 µM -7% | [7]; at 33.0 µM 9% | [7]; at 100.0 µM 47% | [8]; at 1.2 µM 21% | [8]; at 3.7 µM 15% | [8]; at 11.0 µM 3% | [8]; at 33.0 µM 16% | [9]; at 1.2 µM 11% | [9]; at 3.7 µM 16% | [9]; at 11.0 µM 6% | [9]; at 33.0 µM 38% | [10]; [17] 42% | [10]; at 50.0 µM 18.1% | [11]; at 1.2 µM -15% | [11]; at 3.7 µM -14% | [11]; at 11.0 µM -14% | [11]; at 33.0 µM 22% | [11]; at 100.0 µM 66%

O=NN(CCCl)C(=O)NC1CCCCC1
active: [11]; at 11.0 µM 84% | [11]; at 33.0 µM 92%
inactive: [12]; at 1.2 µM 6% | [12]; at 3.7 µM 11% | [12]; at 11.0 µM 33% | [12]; at 33.0 µM 44% | [12]; at 100.0 µM 50% | [13]; at 1.2 µM -2% | [13]; at 3.7 µM -1% | [13]; at 11.0 µM 1% | [13]; at 33.0 µM 5% | [13]; at 100.0 µM -5% | [14]; at 1.2 µM 16% | [14]; at 3.7 µM 24% | [14]; at 11.0 µM 45% | [14]; at 33.0 µM 61% | [14]; at 100.0 µM 49% | [15]; at 1.2 µM -3% | [15]; at 3.7 µM -2% | [15]; at 11.0 µM 1% | [15]; at 33.0 µM 2% | [15]; at 100.0 µM 10% | [16]; at 1.2 µM 5% | [16]; at 3.7 µM 12% | [16]; at 11.0 µM 39% | [16]; at 33.0 µM 55% | [16]; at 100.0 µM 52% | [1]; at 1.2 µM -1% | [1]; at 3.7 µM 4% | [1]; at 11.0 µM 10% | [1]; at 33.0 µM 13% | [1]; at 100.0 µM 13% | [2]; at 1.2 µM 1% | [2]; at 3.7 µM 7% | [2]; at 11.0 µM 13% | [2]; at 33.0 µM 15% | [2]; at 100.0 µM 14% | [6]; at 1.2 µM -4% | [6]; at 3.7 µM -3% | [6]; at 11.0 µM 3% | [6]; at 33.0 µM 14% | [6]; at 100.0 µM 12% | [7]; at 1.2 µM -3% | [7]; at 3.7 µM -2% | [7]; at 11.0 µM 2% | [7]; at 33.0 µM 11% | [7]; at 100.0 µM 49% | [8]; at 1.2 µM 0% | [8]; at 3.7 µM 1% | [8]; at 11.0 µM 8% | [8]; at 33.0 µM 11% | [8]; at 100.0 µM 17% | [9]; at 1.2 µM 4% | [9]; at 3.7 µM 7% | [9]; at 11.0 µM 22% | [9]; at 33.0 µM 34% | [9]; at 100.0 µM 43% | [11]; at 1.2 µM 29% | [11]; at 3.7 µM 46% | [11]; at 100.0 µM 53%
